For some assays here: Measured potencies and affinities stand elsewhere. The source made the active and inactive calls. Unless noted, the rule behind the calls is not given here.
Assays:
[1] = antimalarial activity against Dd2 strain (AID 2302;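 active = growth inhibition above 50% at the single 2 µM test dose, taken to imply half-maximal potency below 2 µM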;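 note: 0% = DMSO untreated growth and 100% = chloroquine plus artemisinin killed control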); conditions: P. falciparum Dd2 in RBCs, LDH growth readout, 72 h; at 2 µM; stronger effect = higher value
[2] = HepG2 cytotoxicity, primary screen, cytotoxicity control for P. falciparum antimalarial project, cell-based, ATP luminescence (AID 2303;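 active = inhibition above 50%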;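 note: 0% = DMSO wells and 100% = digitonin-killed cells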); conditions: HepG2 viability, 24-48 h, at 10 µM, stronger effect = higher value
[3] = molecular target: L-lactate dehydrogenase (Plasmodium falciparum (isolate CDC / Honduras)) (UniProt Q27743); test: PfLDH activity inhibition – cell lysate, 3D7 strain, counter-screen for P. falciparum growth inhibition project (AID 2304);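 note: 0% = vehicle and 100% = reference inhibitor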; conditions: P. falciparum 3D7 crude extract, LDH APAD/NBT absorbance; at 2 µM; stronger effect = higher value
Chain of L-lactate dehydrogenase (Plasmodium falciparum (isolate CDC / Honduras)) (Q27743 whole entry, looked up): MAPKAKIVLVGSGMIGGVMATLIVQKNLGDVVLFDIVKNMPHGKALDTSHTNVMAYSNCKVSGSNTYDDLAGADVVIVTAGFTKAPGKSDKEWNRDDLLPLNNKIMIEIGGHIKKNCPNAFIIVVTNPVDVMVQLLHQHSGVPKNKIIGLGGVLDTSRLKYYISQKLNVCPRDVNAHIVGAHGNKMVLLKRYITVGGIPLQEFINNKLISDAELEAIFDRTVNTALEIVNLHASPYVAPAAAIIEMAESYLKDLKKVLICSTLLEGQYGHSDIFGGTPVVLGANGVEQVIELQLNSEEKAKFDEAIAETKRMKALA

[4] = inhibition of 3D7 malaria parasite growth – strain 3D7 (AID 2306);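 note: 0% = DMSO wells and 100% = chloroquine plus artemisinin control wells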; conditions: P. falciparum 3D7 erythrocytic growth, LDH absorbance, 72 h; at 2 µM; stronger effect = higher value
[5] = molecular target: Calcium-dependent protein kinase 1 (Plasmodium falciparum (isolate 3D7)) (UniProt P62344); test: PfCDPK1 kinase inhibitors, biochemical, TCAMS library (AID 1159585; cut-off not given, nearly all actives have IC50 up to about 0.98 µM;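 note: inhibitors leave more ATP so luminescence rises with inhibition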); conditions: recombinant PfCDPK1, Kinase-Glo ATP depletion luminescence
Chain of Calcium-dependent protein kinase 1 (Plasmodium falciparum (isolate 3D7)) (P62344 whole entry, looked up): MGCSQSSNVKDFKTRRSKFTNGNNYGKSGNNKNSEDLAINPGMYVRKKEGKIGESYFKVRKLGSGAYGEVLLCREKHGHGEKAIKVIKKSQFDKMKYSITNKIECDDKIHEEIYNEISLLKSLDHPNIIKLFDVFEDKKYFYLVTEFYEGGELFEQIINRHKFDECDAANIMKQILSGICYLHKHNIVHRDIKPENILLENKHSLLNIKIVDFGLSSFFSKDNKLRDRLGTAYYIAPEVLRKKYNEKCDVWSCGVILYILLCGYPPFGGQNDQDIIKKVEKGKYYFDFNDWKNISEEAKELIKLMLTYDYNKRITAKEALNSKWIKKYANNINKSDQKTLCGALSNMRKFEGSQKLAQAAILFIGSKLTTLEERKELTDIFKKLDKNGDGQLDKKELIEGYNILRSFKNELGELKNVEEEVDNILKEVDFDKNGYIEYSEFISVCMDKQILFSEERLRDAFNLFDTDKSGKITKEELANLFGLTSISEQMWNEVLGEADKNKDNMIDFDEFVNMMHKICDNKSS

[6] = molecular target: Plasmodium falciparum protein kinase 6 (PK6, PF3D7_1337100) (UniProt Q8IDW1); test: PfPK6 kinase inhibitors, biochemical, TCAMS library (AID 1159586); conditions: recombinant PfPK6, Kinase-Glo ATP depletion luminescence
Chain of Plasmodium falciparum protein kinase 6 (PK6, PF3D7_1337100) (Q8IDW1 1-305): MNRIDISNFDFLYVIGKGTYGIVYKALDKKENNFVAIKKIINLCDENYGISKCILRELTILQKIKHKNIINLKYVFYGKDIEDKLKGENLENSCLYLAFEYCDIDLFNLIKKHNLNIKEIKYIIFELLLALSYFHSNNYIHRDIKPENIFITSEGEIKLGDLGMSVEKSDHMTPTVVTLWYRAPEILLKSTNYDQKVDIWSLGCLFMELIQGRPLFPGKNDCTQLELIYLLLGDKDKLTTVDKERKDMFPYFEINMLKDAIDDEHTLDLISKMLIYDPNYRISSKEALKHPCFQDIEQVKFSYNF

[7] = molecular target: Protein kinase 7 (PK7), Plasmodium falciparum 3D7 (PF3D7_0213400) (UniProt Q7YTF7); test: inhibition of Plasmodium PK7 catalytic activity – biochemical, TCAMS antimalarial set, Kinase-Glo luminescence (AID 1159587); conditions: recombinant PfPK7, Kinase-Glo ATP depletion luminescence
Chain of Protein kinase 7 (PK7), Plasmodium falciparum 3D7 (PF3D7_0213400) (Q7YTF7 1-343): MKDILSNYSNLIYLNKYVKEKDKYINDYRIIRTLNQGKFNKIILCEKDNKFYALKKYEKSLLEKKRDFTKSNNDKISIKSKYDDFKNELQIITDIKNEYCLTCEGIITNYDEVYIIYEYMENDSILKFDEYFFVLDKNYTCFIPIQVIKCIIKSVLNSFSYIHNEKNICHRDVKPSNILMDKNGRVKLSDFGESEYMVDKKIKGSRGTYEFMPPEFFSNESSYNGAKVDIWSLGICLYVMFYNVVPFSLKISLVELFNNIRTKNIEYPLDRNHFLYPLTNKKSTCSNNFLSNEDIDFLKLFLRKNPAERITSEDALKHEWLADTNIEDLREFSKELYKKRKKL

[8] = molecular target: Calcium-dependent protein kinase 4 (Plasmodium falciparum (isolate 3D7)) (UniProt Q8IBS5); test: PfCDPK4 kinase inhibitors, biochemical, TCAMS library (AID 1159588; cut-off not given, nearly all actives have IC50 up to about 0.91 µM); conditions: recombinant PfCDPK4, Kinase-Glo ATP depletion luminescence
Chain of Calcium-dependent protein kinase 4 (Plasmodium falciparum (isolate 3D7)) (Q8IBS5 whole entry, looked up): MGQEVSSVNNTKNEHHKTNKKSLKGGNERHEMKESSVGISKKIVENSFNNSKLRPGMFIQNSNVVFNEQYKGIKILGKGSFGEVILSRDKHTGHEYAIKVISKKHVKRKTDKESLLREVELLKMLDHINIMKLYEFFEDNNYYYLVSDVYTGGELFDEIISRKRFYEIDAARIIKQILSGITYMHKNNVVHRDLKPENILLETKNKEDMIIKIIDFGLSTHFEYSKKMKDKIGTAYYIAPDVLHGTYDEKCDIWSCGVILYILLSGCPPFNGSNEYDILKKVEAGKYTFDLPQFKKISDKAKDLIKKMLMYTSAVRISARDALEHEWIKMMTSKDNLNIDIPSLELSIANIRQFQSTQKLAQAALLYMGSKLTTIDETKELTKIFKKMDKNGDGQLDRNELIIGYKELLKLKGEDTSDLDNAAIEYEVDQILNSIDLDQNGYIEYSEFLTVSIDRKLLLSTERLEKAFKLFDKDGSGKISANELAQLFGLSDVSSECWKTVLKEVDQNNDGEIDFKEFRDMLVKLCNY

Nc1nc(N)c2c(Cl)c(N(Cc3ccccc3)Cc3ccccc3)ccc2n1
inactive: growth inhibition [1] 2% | inhibition [3] 2% | outcome [5] | outcome [6] | outcome [7] | outcome [8]
active: inhibition [2] 66% | growth inhibition [4] 96%

CCCN(Cc1ccc(OCC)cc1)Cc1cc(=O)c2cc(Cl)ccc2[nH]1
inactive: inhibition [2] 47% | inhibition [3] 1% | outcome [5] | outcome [6] | outcome [7] | outcome [8]
active: growth inhibition [1] 82% | growth inhibition [4] 82%

CCn1c(-c2nonc2N)nc2cnc(Oc3cccc(NC(=O)c4ccc(OCCCN5CCCCC5)cc4)c3)cc21
inactive: growth inhibition [1] 12% | inhibition [2] 38% | inhibition [3] -4% | outcome [5] | outcome [6] | outcome [7] | outcome [8]
active: growth inhibition [4] 90%

CCOC(=O)c1ccc(N(CCCN(CCCN(c2ccc(C(=O)OCC)cc2)S(=O)(=O)c2ccc(C)cc2)CCc2ccc(O)cc2)S(=O)(=O)c2ccc(C)cc2)cc1
inactive: inhibition [2] -11% | inhibition [3] -1% | outcome [5] | outcome [6] | outcome [7] | outcome [8]
active: growth inhibition [1] 74% | growth inhibition [4] 96%

CCCCCCCc1[nH]c2ccccc2c(=O)c1C
inactive: inhibition [2] 48% | inhibition [3] 2% | outcome [5] | outcome [6] | outcome [7] | outcome [8]
active: growth inhibition [1] 96% | growth inhibition [4] 97%

O=C(N[C@@H](Cc1ccccc1)[C@H](O)CNC1CCc2ccccc2C1)c1cc(C2CCCC2)cc(N2CCCC2=O)c1 (stereo not given in full)
active: growth inhibition [1] 76% | growth inhibition [4] 99%
inactive: inhibition [2] 23% | inhibition [3] -4% | outcome [5] | outcome [6] | outcome [7] | outcome [8]

CCN(CC)C(=S)N=Nc1c(O)[nH]c2c(C)cccc12
inactive: inhibition [2] 28% | inhibition [3] 3% | outcome [5] | outcome [6] | outcome [7] | outcome [8]
active: growth inhibition [1] 69% | growth inhibition [4] 94%

N#Cc1ccc(-c2ccc(C(=O)NCCCCN3CCC(c4cn(CCCO)c5ccccc45)CC3)cc2)cc1
active: growth inhibition [1] 56% | growth inhibition [4] 98%
inactive: inhibition [2] 31% | inhibition [3] -2% | outcome [5] | outcome [6] | outcome [7] | outcome [8]

Nc1ncc(-c2ccccc2)cc1-c1nc2cc(Cl)c(F)cc2[nH]1
inactive: inhibition [2] 37% | inhibition [3] 1% | outcome [5] | outcome [6] | outcome [7] | outcome [8]
active: growth inhibition [1] 91% | growth inhibition [4] 101%

CC(=NNC(=S)Nc1ccccc1Cl)c1ccccn1
active: growth inhibition [1] 99% | inhibition [2] 69% | growth inhibition [4] 100%
inactive: inhibition [3] 6% | outcome [5] | outcome [6] | outcome [7] | outcome [8]

Cc1cc(C)c(O)c(-c2cc(C(=O)Nc3ccc(S(=O)(=O)N4CC(C)OC(C)C4)cc3)[nH]n2)c1 (stereo not given)
inactive: growth inhibition [1] 16% | inhibition [2] 31% | inhibition [3] -1% | outcome [5] | outcome [6] | outcome [7] | outcome [8]
active: growth inhibition [4] 95%

O=c1c(Br)c(C(F)(F)F)[nH]c2ccc(Oc3ccccc3)cc12
inactive: growth inhibition [1] 17% | inhibition [2] 6% | inhibition [3] 0% | outcome [5] | outcome [6] | outcome [7] | outcome [8]
active: growth inhibition [4] 91%

Brc1ccc(C=NNc2nc3ccccc3[nH]2)cc1
active: growth inhibition [1] 90% | growth inhibition [4] 102%
inactive: inhibition [2] -3% | inhibition [3] 0% | outcome [5] | outcome [6] | outcome [7] | outcome [8]

CC(C)CCCC(C)(C)NC[C@@H](O)[C@H](Cc1ccccc1)NC(=O)c1cc(NC(C)C)cc(N2CCCCS2(=O)=O)c1
active: growth inhibition [1] 98% | growth inhibition [4] 98%
inactive: inhibition [2] 2% | inhibition [3] -1% | outcome [5] | outcome [6] | outcome [7] | outcome [8]

COC1(C)Oc2ccc3cccc([N+](=O)[O-])c3c2C1=O (stereo not given)
inactive: growth inhibition [1] -4% | inhibition [2] 3% | inhibition [3] -2% | outcome [5] | outcome [6] | outcome [7] | outcome [8]
active: growth inhibition [4] 98%

COc1cc(NC(=O)c2ccc(-c3ccccc3)cc2)ccc1OCCCN1CCC(c2ccccc2)CC1
inactive: growth inhibition [1] 30% | inhibition [2] 46% | inhibition [3] 2% | outcome [5] | outcome [6] | outcome [7] | outcome [8]
active: growth inhibition [4] 103%

CN1CC[C@@H](Oc2cc(Nc3nc(-c4ccc(C#N)cc4)cs3)ccc2Cl)C1
inactive: growth inhibition [1] 24% | inhibition [2] 12% | inhibition [3] -1% | outcome [5] | outcome [6] | outcome [7] | outcome [8]
active: growth inhibition [4] 99%

Cc1ccc(Cn2nc(N3CCNCC3)ccc2=O)cc1NC(=O)Nc1ccc(-c2ccccc2)cc1
active: growth inhibition [4] 94%
inactive: growth inhibition [1] 20% | inhibition [2] 46% | inhibition [3] -1% | outcome [5] | outcome [6] | outcome [7] | outcome [8]

CCNCc1ccc(-c2cccc(-c3nc4ccccc4[nH]3)c2)cc1
inactive: growth inhibition [1] 18% | inhibition [2] 26% | inhibition [3] 4% | outcome [5] | outcome [6] | outcome [7] | outcome [8]
active: growth inhibition [4] 102%

COc1ccc2ccccc2c1CNCC1CCN(CC2CCCCC2)CC1
inactive: growth inhibition [1] 27% | inhibition [2] 23% | inhibition [3] -3% | outcome [5] | outcome [6] | outcome [7] | outcome [8]
active: growth inhibition [4] 98%

O=C(C=Cc1cccs1)N(CCCn1ccnc1)c1nc2ccc(F)cc2s1
active: growth inhibition [4] 98%
inactive: growth inhibition [1] 28% | inhibition [2] -1% | inhibition [3] -1% | outcome [5] | outcome [6] | outcome [7] | outcome [8]

COc1cc(Nc2ncc3c(C)nc(-c4cccc(Nc5ccc(CN6CCS(=O)(=O)CC6)cc5)c4)n3n2)cc(OC)c1OC
active: growth inhibition [1] 79% | growth inhibition [4] 90%
inactive: inhibition [2] 2% | inhibition [3] 2% | outcome [5] | outcome [6] | outcome [7] | outcome [8]

c1cc(Cc2ccc(Nc3c4ccccc4nc4ccccc34)cc2)cc(Nc2c3ccccc3nc3ccccc23)c1
active: growth inhibition [1] 100% | inhibition [2] 91% | growth inhibition [4] 100%
inactive: inhibition [3] -5% | outcome [5] | outcome [6] | outcome [7] | outcome [8]

NOCCCCOc1cc(Cl)c(Cl)cc1Cl
inactive: growth inhibition [1] 5% | inhibition [2] 6% | inhibition [3] -2% | outcome [5] | outcome [6] | outcome [7] | outcome [8]
active: growth inhibition [4] 92%

COc1cccc(C2CCN(CCN3CCC(NC(=O)c4ccc(-c5ccc(C#N)cc5)cc4)CC3)CC2)c1
inactive: growth inhibition [1] 47% | inhibition [2] 28% | inhibition [3] 6% | outcome [5] | outcome [6] | outcome [7] | outcome [8]
active: growth inhibition [4] 98%

CN(C)Cc1cc2c(O)c(Cc3ccccc3)ccc2o1
inactive: inhibition [2] 3% | inhibition [3] -8% | outcome [5] | outcome [6] | outcome [7] | outcome [8]
active: growth inhibition [1] 69% | growth inhibition [4] 85%

FC(F)(F)c1ccc2nc(-c3ccc(-c4cccc(CNCc5cnn(-c6ccccc6)n5)c4)cc3)[nH]c2c1
active: growth inhibition [1] 83% | growth inhibition [4] 99%
inactive: inhibition [2] 19% | inhibition [3] -1% | outcome [5] | outcome [6] | outcome [7] | outcome [8]

COc1ccc(-c2cn3c(C(=O)Nc4ccccc4Cl)c(-c4ccccc4)c4c3n2CCCC4)cc1
inactive: growth inhibition [1] 1% | inhibition [2] 7% | inhibition [3] -4% | outcome [5] | outcome [6] | outcome [7] | outcome [8]
active: growth inhibition [4] 100%

CCC(C)(C)NC(=O)C(c1cccc(OC)c1)N(C(=O)CNC(=O)c1cccs1)c1ccc2c(c1)OCCO2 (stereo not given)
inactive: inhibition [2] -7% | inhibition [3] -7% | outcome [5] | outcome [6] | outcome [7] | outcome [8]
active: growth inhibition [1] 76% | growth inhibition [4] 100%

CC(C)[C@@H]1c2ccc(O)cc2C[C@H]2C(=O)N(C3CCCCC3)C(=O)N21
inactive: inhibition [2] 2% | inhibition [3] 0% | outcome [5] | outcome [6] | outcome [7] | outcome [8]
active: growth inhibition [1] 88% | growth inhibition [4] 95%

CCNc1cc(C(=O)N[C@@H](Cc2ccccc2)[C@H](O)CNC2CCCC2)cc(N2CCCC2=O)c1
active: growth inhibition [1] 98% | growth inhibition [4] 98%
inactive: inhibition [2] 8% | inhibition [3] 2% | outcome [5] | outcome [6] | outcome [7] | outcome [8]

CN(C)c1nc2cc(-n3cnc4cc(-c5ccc(Cl)cc5)sc4c3=O)ccc2n1CCCN1CCCCC1
active: inhibition [2] 55% | growth inhibition [4] 97%
inactive: growth inhibition [1] 23% | inhibition [3] 1% | outcome [5] | outcome [6] | outcome [7] | outcome [8]

COc1ccc2c(NN=Cc3ccccc3[N+](=O)[O-])ccnc2c1
active: growth inhibition [1] 97% | inhibition [2] 98% | growth inhibition [4] 102%
inactive: inhibition [3] -3% | outcome [5] | outcome [6] | outcome [7] | outcome [8]

Clc1ccccc1CCNCC1CCN(CC2CCCCC2)CC1
inactive: growth inhibition [1] 38% | inhibition [2] 45% | inhibition [3] -5% | outcome [5] | outcome [6] | outcome [7] | outcome [8]
active: growth inhibition [4] 97%

NC(N)=Nc1nc(-c2ccc(NC(=O)Nc3cccc(-c4csc(N=C(N)N)n4)c3)cc2)cs1
active: growth inhibition [1] 80% | growth inhibition [4] 94%
inactive: inhibition [2] -9% | inhibition [3] 3% | outcome [5] | outcome [6] | outcome [7] | outcome [8]

O=c1cc(NCCCNC2CCc3ccc(Cl)cc32)[nH]c2ccccc12 (stereo not given)
inactive: growth inhibition [1] 39% | inhibition [2] -2% | inhibition [3] 3% | outcome [5] | outcome [6] | outcome [7] | outcome [8]
active: growth inhibition [4] 92%

CCCc1cc(Cc2cnc(N)nc2N)ccc1OCCCCCC(=O)OCC
active: growth inhibition [4] 97%
inactive: growth inhibition [1] 1% | inhibition [2] -11% | inhibition [3] 0% | outcome [5] | outcome [6] | outcome [7] | outcome [8]

Cc1cccc2[nH]c(-c3ccc(-c4cccc(CNCCNC(=O)c5ccnn5C)c4)cc3)nc12
active: growth inhibition [1] 92% | growth inhibition [4] 100%
inactive: inhibition [2] 17% | inhibition [3] -4% | outcome [5] | outcome [6] | outcome [7] | outcome [8]

FC(F)(F)c1cccc(Nc2nc(-c3ccccc3)nc3ncccc23)c1
inactive: inhibition [2] 17% | inhibition [3] -1% | outcome [5] | outcome [6] | outcome [7] | outcome [8]
active: growth inhibition [1] 97% | growth inhibition [4] 97%

CC(C)N1CCC(NC(=O)N2CCCN(c3ncnc4cc(-c5ccccc5)sc34)CC2)CC1
active: growth inhibition [4] 87%
inactive: growth inhibition [1] 11% | inhibition [2] 31% | inhibition [3] -4% | outcome [5] | outcome [6] | outcome [7] | outcome [8]

Reference: PubChem BioAssay
